# Measurements from PubChem BioAssay (Tox21).
# Values joined by “and” are separate entries in the source; they are usually repeats but may differ in a detail not shown here. Equal entries are not always repeated. Active and inactive are the calls of the source. A call without a number means that no potency is given here. Calls come from the whole dose curve.
# Biological target: Estrogen receptor (Homo sapiens) (UniProt P03372)
# Test: qHTS assay to identify small molecule agonists of the estrogen receptor alpha (ER-alpha) signaling pathway in the presence of an antagonist (AID 1259383); note: nearly all actives have a fitted effect of over 15% in size
# Conditions: VM7Luc4E2 cells, ERE-luciferase, +ICI-182,780, 22 h; series mostly up to 92.4 µM
# Source text: National Center for Advancing Translational Sciences [NCATS] NIH Chemical Genomics Center [NCGC] U.S. Environmental Protection Agency [EPA] National Institutes of Environmental Health Sciences [NIEHS] National Toxicology Program [NTP] Assay overview: Estrogen receptor (ER), a member of nuclear hormone receptor plays an important role in development, metabolic homeostasis and reproduction. Two subtypes of ER, ER-alpha and ER-beta, have similar expression patterns with some uniqueness in both types. Endocrine disrupting chemicals (EDCs) and their interactions with steroid hormone receptors like ER causes disruption of normal endocrine function. Therefore, it is important to understand the effect of environmental chemicals in ER signaling pathway. For identifying ER agonists, VM7Luc4E2 cell line has been used in the current assay. VM7Luc4E2 cell line (provided by Denison MS, University of California) endogenously expresses full-length ER-alpha and is stably transfected with a plasmid containing four estrogen responsive elements (ERE) upstream of a luciferase reporter gene. This current screening for measuring luciferase reporter gene activity using VM7Luc4E2 cells against Tox21 10K library collection is a confirmation study on agonist mode screening in presence of ER-antagonist (ICI-182,780) at 10.0nM final concentration.
# Assay Protocol Summary: VM7Luc4E2 cells were cultured in phenol red free assay medium containing 10% charcoal stripped FBS for 5 days prior to the assay. The cells were dispensed at 4,000 cells in 4uL of assay medium per well into white wall/solid-bottom 1536-well plates (Corning Life Sciences, Corning, NY) using a Multidrop Combi (Thermo Fisher Scientific Inc., Waltham, MA) dispenser. After the assay plates were incubated at 37C and 5% CO2 for 24hr, 1uL of 10.0nM (final concentration) ICI-182,780 or assay buffer was added using two separate tips of Flying Reagent Dispenser (FRD, Aurora Discovery, San Diego, CA). Then 23nL of compounds dissolved in DMSO at 15 concentrations and positive controls or DMSO only was transferred to the assay plates by a Pintool station (Wako, San Diego, CA). The assay plates were incubated at 37C and 5% CO2 for 22hr. For luciferase read, 4uL/well ONE-Glo reagent (Promega Corporation, Madison, WI) was added to each well using FRD and after 30min incubation at room temperature, luminescence signal was measured on ViewLux plate reader (PerkinElmer, Shelton, CT).
# Potency is the fitted concentration of half-maximal effect.
# Chain of Estrogen receptor (Homo sapiens) (P03372 whole entry, looked up): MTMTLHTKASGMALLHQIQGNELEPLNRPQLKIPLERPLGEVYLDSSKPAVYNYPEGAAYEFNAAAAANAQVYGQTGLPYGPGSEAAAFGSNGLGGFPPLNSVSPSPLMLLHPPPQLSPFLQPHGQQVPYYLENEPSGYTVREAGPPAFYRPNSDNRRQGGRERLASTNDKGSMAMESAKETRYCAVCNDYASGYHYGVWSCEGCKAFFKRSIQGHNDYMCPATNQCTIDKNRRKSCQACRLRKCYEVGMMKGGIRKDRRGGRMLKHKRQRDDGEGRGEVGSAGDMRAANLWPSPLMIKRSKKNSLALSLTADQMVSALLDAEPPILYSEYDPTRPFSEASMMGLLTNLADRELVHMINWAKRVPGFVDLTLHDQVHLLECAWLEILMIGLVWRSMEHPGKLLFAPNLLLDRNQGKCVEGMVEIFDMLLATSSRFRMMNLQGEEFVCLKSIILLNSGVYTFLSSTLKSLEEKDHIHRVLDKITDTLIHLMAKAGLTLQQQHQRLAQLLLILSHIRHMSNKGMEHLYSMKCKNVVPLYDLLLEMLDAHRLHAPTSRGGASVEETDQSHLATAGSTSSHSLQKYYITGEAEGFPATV
row,SMILES,Potency
1,CC(C)(C#N)N=NC(C)(C)C#N,inactive
2,CC(C)Nc1nc(Cl)nc(NC(C)C)n1,inactive
3,COP(=S)(OC)Oc1ccc(S(=O)(=O)N(C)C)cc1,inactive
4,N#Cc1c(Cl)c(Cl)c(Cl)c(C#N)c1Cl,inactive
5,Clc1cccc(C(Cl)(Cl)Cl)n1,inactive
6,C[C@]12CCC(=O)C=C1CC[C@@H]1[C@@H]2CC[C@@]2(C)[C@H]1CC[C@]2(C)O,11.3 µM (active) and 10.6 µM (active)
7,CN(C)c1nc(=O)n(C2CCCCC2)c(=O)n1C,inactive
8,CC(C)(O)C(=O)Nc1ccc([N+](=O)[O-])c(C(F)(F)F)c1,inactive
9,Cc1cccc(N=Nc2ccc(N(C)C)cc2)c1,247 nM (active) and 273 nM (active)
10,CCCCOC(=O)COC(=O)c1ccccc1C(=O)OCCCC,inactive
11,CN(C)P(=O)(N(C)C)N(C)C,inactive
12,CC1(C)C(C(=O)OC(C#N)c2cccc(Oc3ccccc3)c2)C1(C)C (stereo not given),inactive
13,CC(C)CON=O,inactive
14,CC(C)COC(=O)c1ccccc1C(=O)OCC(C)C,inactive
15,Cc1ccc(N=CN(C)C=Nc2ccc(C)cc2C)c(C)c1,inactive
16,CC(C)Nc1ccc(Nc2ccccc2)cc1,inactive
17,c1ccc2c(c1)Nc1ccccc1S2,inactive
18,COP(=S)(OC)SCn1nnc2ccccc2c1=O,inactive
19,CCN(CC)C(=O)C(C)Oc1cccc2ccccc12 (stereo not given),inactive
20,Cn1c(-c2ccccc2)cc(-c2ccccc2)[n+]1C,inactive

row,SMILES,Potency
1,O=NN(c1ccccc1)c1ccccc1,inactive
2,CCCCOCC1CO1 (stereo not given),inactive
3,O=C1C(Cl)=C(Cl)C(=O)c2ccccc21,inactive
4,Clc1ccccc1-c1nnc(-c2ccccc2Cl)nn1,inactive
5,OCCOCCO,inactive
6,Clc1ccc(C(Cl)(Cl)Cl)cc1,inactive
7,C[N+](C)(C)CC(=O)O,inactive
8,O=[N+]([O-])c1ccc(Nc2ccccc2)cc1,inactive
9,CC1(C)Cc2cccc(O)c2O1,inactive
10,CC(C)=CC1C(C(=O)OCc2cccc(Oc3ccccc3)c2)C1(C)C (stereo not given),inactive
11,C[C@]12CC[C@H]3[C@@H](CCC4=CC(=O)CC[C@@H]43)[C@@H]1CC[C@@H]2O,1.21 µM (active) and 6.68 µM (active)
12,O=[N+]([O-])/N=C1\NCCN1Cc1ccc(Cl)nc1,inactive
13,COc1ccc(O)c(C(C)(C)C)c1,inactive
14,CC1=C(C(=O)Nc2ccccc2)SCCO1,inactive
15,CCC[CH2][Sn]([Cl])([CH2]CCC)[CH2]CCC,inactive
16,CCC1(c2ccc(N)cc2)CCC(=O)NC1=O (stereo not given),inactive
17,CCCCC(C#N)(Cn1cncn1)c1ccc(Cl)cc1 (stereo not given),inactive
18,O=[N+]([O-])c1ccc(Cl)c([N+](=O)[O-])c1,inactive
19,Nc1ccc2ccccc2c1,inactive
20,CNC(=S)S,inactive
